# Sampled rows, rich in hits. Any-hit rate of the full collection: about 7%.
# DRD3 agonist: activates the human D3 dopamine receptor; P35462; D3R DiscoveRx beta-arrestin cells, luminescence, 90 min; max activation, %; 0.58% of 410,000 active; AID 652048; in the data active = max activation above about 30%; note: 0% is about no effect
# Target sequence (P35462 whole entry, looked up): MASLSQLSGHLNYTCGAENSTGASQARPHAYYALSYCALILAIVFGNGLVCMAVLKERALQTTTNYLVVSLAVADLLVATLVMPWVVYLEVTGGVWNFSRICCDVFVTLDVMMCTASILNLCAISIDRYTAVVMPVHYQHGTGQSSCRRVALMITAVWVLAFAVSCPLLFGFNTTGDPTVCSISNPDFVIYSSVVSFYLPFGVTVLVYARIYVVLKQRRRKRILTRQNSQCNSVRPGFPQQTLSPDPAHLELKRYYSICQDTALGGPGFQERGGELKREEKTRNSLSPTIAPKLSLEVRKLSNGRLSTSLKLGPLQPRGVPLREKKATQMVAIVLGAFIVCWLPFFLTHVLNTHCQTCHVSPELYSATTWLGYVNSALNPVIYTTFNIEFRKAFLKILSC
#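 Agonist mode: compounds and dopamine controls were applied to plated cells for 90 min at 37 degrees C after an overnight attachment at 1500 cells/well. Luminescent read-out followed 30 - 60 minutes at room temperature with DiscoveRx detection reagent.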
# a7 integrin act: activators of alpha7 integrin expression for muscular dystrophy | alpha7betagal myoblasts, beta-gal FDG fluorescence, 48 h | Potency, µM (top dose mostly 38.3 µM), for inactives: at the highest dose activation, usual class: activators | 0.064% of 350,000 active | AID 624291;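 note: potency is the fitted concentration of half-maximal effect; 100% = response of the positive control SU9516; nearly all actives have a fitted effect of over 60% in size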
#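 alpha7betagal+/- myoblasts (passage 13, 250/well) treated 48 h at 37C with compounds at 1:260 dilution of DMSO stock. Lysed, then beta-galactosidase activity read as FDG fluorescence (ex 480/em 540) after 30 min, with pre-read for autofluorescence.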
# ATXN2 expr inh: ATXN2 expression inhibition; 0.72% of 360,000 active; Potency, µM (series often up to 57 µM), inactives show top-dose activity change, negative = inhibition, most hits filed as inhibitors; HEK-293 ATXN2-luciferase reporter, luminescence, 24 h; AID 1745845; note: potency is the fitted concentration of half-maximal effect; % is set by controls: 0 for no effect and ±100 for the full control effect; nearly all actives have a fitted effect of over 55% in size
#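 qHTS (up to 57 uM final) was run with 24 h compound exposure of reporter cells at 37 °C. Each well was multiplexed: SteadyGlo luminescence measured ATXN2-luciferase expression after a fluorogenic Gly-Phe-AFC viability readout (25 uM final).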
# ATXN viability: reduces viability in counter-screen for ATXN expression inhibitors; S2 cells (HEK-293 line with an ATXN2-luciferase reporter) viability, CellTiter-Fluor protease fluorescence, 24 h; Potency, µM (titrated, usually from 56.7 µM), hits mostly cytotoxic; 0.49% of 400,000 active; AID 651635; note: potency is the fitted concentration of half-maximal effect; nearly all actives have a fitted effect of over 40% in size
# D3 antag: D3 dopamine receptor (human) antagonism; P35462; D3R cells, DiscoveRx beta-arrestin luminescence, antagonist mode; hits give low values; max response, negative = inhibition, %; 2.5% of 360,000 active; AID 652054; in the data active = max response below about -50%; inconclusive = no clear call, values can overlap the other calls; note: % is set by controls: 0 for no effect and ±100 for the full control effect
#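 Cells expressing the human receptor were seeded at 1500 cells/well, incubated overnight at 37 degrees C in 5% CO2, then exposed to library compounds with dopamine controls for 90 minutes at 37 degrees C before luminescent detection.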
# IL-1B inflam inh: inhibitors of inflammasome signaling (IL-1 beta secretion); activity change, % at 57.5 µM; AID 743279; 4.7% of 360,000 active; THP-1 LPS/ATP IL-1B secretion, AlphaLISA, 16 h; hits give low values; in the data active = activity change below about -50%; inconclusive = mostly about -30% to -49%; note: % is set by controls: 0 for no effect and ±100 for the full control effect
#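 Secreted IL-1B measured by AlphaLISA bead assay after 16 h compound exposure of THP-1 cells; compounds (final up to 57.5 uM) added 1 h before LPS (250 ng/mL) and ATP (1.25 mM) stimulation; lower signal means less secretion.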
# Numbers without * were called inactive; i = inactive; ? = inconclusive; / = no result given; [ ] = another dose, or the depositor's remark. Unless noted, calls come from the whole dose curve; as a rule, active = well fitted curve in the direction sought with a large enough effect; inconclusive = small, poorly fitted or top-dose-only effect, or another doubt; inactive = no such curve, though single readings can be large; an effect the other way counts as inactive or inconclusive.
SMILES,DRD3 agonist,a7 integrin act,ATXN2 expr inh,ATXN viability,D3 antag,IL-1B inflam inh
Cc1ccc(CNC(=O)c2ccc(CSc3nc4ccncc4n3Cc3ccc(C)cc3)cc2)cc1,-18,/,-23%,?,/,/
C=C1CC[C@@]2(O)[C@H]3Cc4ccc(O)c5c4[C@@]2(CCN3CC2CC2)[C@H]1O5,-7,/,-10%,i,0,0
O=C(CN1CCCCC1)c1ccccc1Cl,-16,22%,2%,i,?,12
Fc1cccc(-c2ccc3c(c2)CN(C(=S)NCCc2ccccc2)Cc2cnnn2-3)c1,-10,/,-31%,i,-4,-57*
CCOc1ccccc1NC(=O)c1cccn(Cc2ccccc2C)c1=O,4,/,2%,i,/,/
COc1cccc2c1C(=O)c1c(O)c3c(c(O)c1C2=O)CC(O)(C(C)=NO)CC3OC1CC(N)C(O)C(C)O1 (centres undefined),-16,-58%,1.6µM*,?,16,-97*
COC(=O)C1=C(c2c(C)noc2C)C[C@@H]2CC[C@H]1N2C(=O)N1CCc2cc(OC)c(OC)cc2C1,-1,13%,7%,i,8,-3
O=C(O)Cn1cc(C(=O)c2ccccc2F)c2ccccc21,3,-14%,11%,i,13,0
CCCCn1c(N)c(C(=O)NCCN2CCOCC2)c2nc3ccccc3nc21,-7,-5%,-17%,/,33,-54*
O=C(Nc1cccc2ccccc12)N1Cc2ccccc2-n2nncc2C1,0,-4%,3%,i,4,25
COc1ccc(CN2CCN(Cc3ccccc3OC)CC2)cc1,-20,-7%,/,i,?,6
COC(=O)C1=C(c2ccccc2OCc2ccccc2)C[C@@H]2CC[C@H]1N2C(=O)NCc1ccccc1,-12,-11%,?,?,-13,-21
O=C1CN=C(c2ccccc2)c2cc([N+](=O)[O-])ccc2N1,-9,/,-10%,i,-21,-78*
CCCCn1nnnc1C(c1cccs1)N1CCC2(CC1)C(=O)NCN2c1ccccc1 (centres undefined),-10,/,-10%,/,-52*,-25
CC1OC(OC2C(O)CC(OC3C(O)CC(OC4CCC5(C)C(CCC6C5CCC5(C)C(C7=CC(=O)OC7)C(O)CC65O)C4)OC3C)OC2C)CC(O)C1O (centres undefined),-10,10%,0.32µM*,?,19,-99*
CCCCN(Cc1ccccc1)C1CCN(CCc2ccccc2)CC1,-25,0%,0%,?,?,-65*
Cc1ccc(O)c(CN2CCN(c3ccccc3)CC2)c1,-6,0%,6%,i,-80*,-17
CC(C)(C)n1cc(C(=O)c2ccccc2)cc1-c1ccccc1,0,-4%,/,i,-9,18
Clc1ccc2c(c1)C(c1ccccc1Cl)=NCc1nnc(N3CCN(CCOc4ccccc4)CC3)n1-2,54*,-31%,-22%,?,-11,?
Cn1c(=O)oc(=O)c2ccccc21,31*,28%,8%,i,4,2
Cc1cccc(CN2CCCC(C(=O)c3ccc(C(F)(F)F)cc3)C2)n1 (centres undefined),-12,-3%,?,?,-5,17
Cc1cc(=O)oc2cc(OCC(=O)N3CCN(C(C)c4ccccc4)CC3)c(Cl)cc12 (centres undefined),0,-9%,/,/,14,?
CC(=O)OC1CC(OC2C(O)CC(OC3C(O)CC(OC4CCC5(C)C(CCC6C5CCC5(C)C(C7=CC(=O)OC7)C(O)CC65O)C4)OC3C)OC2C)OC(C)C1OC1OC(CO)C(O)C(O)C1O (centres undefined),-2,6%,-80%,i,-6,-80*
CN1C(=O)C(C)(C2=CCCCC2)C(=O)NC1=S (centres undefined),7,23%,-2%,i,5,13
NP(=O)(OCCCc1ccccc1)Oc1ccc(Cl)cc1 (centres undefined),4,-17%,8%,i,0,3
SMILES,DRD3 agonist,a7 integrin act,ATXN2 expr inh,ATXN viability,D3 antag,IL-1B inflam inh
Nc1c(C(=O)NCCc2ccccc2)c2nc3ccccc3nc2n1CCN1CCOCC1,11,-18%,?,i,16,-86*
CN1CCN(CCC(C#N)(c2ccccc2)c2ccccc2)CC1,-1,0%,4%,i,-80*,?
COC(=O)C1=C(c2ccc(F)cc2OCc2ccccc2)C[C@@H]2CC[C@H]1N2C(=O)NCc1ccccc1,-13,-12%,?,?,-3,?
C[C@H]1C[C@@H](C)C(=O)[C@@H]([C@H](O)CC2CC(=O)NC(=O)C2)C1,0,-39%,1.1µM*,i,12,-90*
COc1cc2c3cc1Oc1cc(ccc1O)C[C@@H]1c4c(cc(OC)c(O)c4Oc4ccc(cc4)C[C@H]3N(C)CC2)CCN1C,0,/,?,4µM*,0,18
O=[N+]([O-])c1[nH]cnc1Br,-18,-2%,8%,i,-14,22
CN(C)C(=S)SSC(=S)N(C)C,6,/,?,22µM*,-74*,24
COc1cccc(CN(C)C[C@@H]2OCc3ccccc3-c3c(n(C)c4ccccc34)C(=O)N([C@@H](C)CO)C[C@H]2C)c1,4,-57%,?,28µM*,15,-27
CC1CC(C)OP(=O)(OCCC#N)O1 (centres undefined),-14,?,-7%,i,-14,-4
C/C(=N\N(C)c1ccccc1)c1c(O)[nH]c(=O)[nH]c1=O,5,?,-25%,i,3,7
Cc1ccccc1N1C(=O)NC(=O)/C(=C/c2ccc(N3CCOCC3)o2)C1=O,-12,12%,11%,i,-7,/
CN1CC[C@]23c4c5ccc(O)c4O[C@H]2[C@@H](O)CC[C@H]3[C@H]1C5,0,/,10%[116 µM],i,/,/
COc1ccc2cc1Oc1ccc(cc1)C[C@H]1c3cc(c(OC)cc3CCN1C)Oc1c(OC)c(OC)cc3c1[C@H](C2)N(C)CC3,-34,/,?,25µM*,1,-96*
CN(C)c1ccc(C=C2C=CC=C2)cc1,2,-15%,10%,?,-18,-27
CC(=O)OC1N=C(c2ccccc2)c2ccccc2NC1=O (centres undefined),8,-1%,1%,i,-50*,24
C=C1C(=O)O[C@@H]2C[C@@H](C)[C@H]3C=CC(=O)[C@]3(O)C[C@@H]12,10,-9%,?,/,?,-99*
COc1cc(CNCCc2c[nH]c3ccccc23)cc(OC)c1,-38,?,?,i,-68*,-80*
CCCOc1ccc(C2SCC(=O)Nc3c2c(C)nn3-c2cccc(C)c2)cc1OC (centres undefined),3,/,-17%,?,/,/
CCN(CC)C(=O)c1ccc(NC(=S)NC(=O)CCc2ccccc2)cc1,-3,-7%,-24%,i,-19,?

# Screening results from PubChem.
